Data on 92 variants can be found in a collection of fitness landscapes (doi:10.1016/j.celrep.2020.107928).

The chains are these.
B1: Caulobacter ParB omega fusion; a variant is named by its letters at X, in order, B8GW30 (parent)
chain: MESVVVGEPGMSEGRRGLGRGLSALLGEVDAAPAQAPGEQLGGSREAPIEILQRNPDQPRRTFREEDLEDLSNSIREKGVLQPILVRPSPDTAGEYQIVAGERAWRAAQRAGLKTVPIMVRELDDLAVLEIGIIENVQRADLNVLEEALSYKVLMEKFERTQENIAQTIGKSXSHVANXMRLLXLPDEVQSYLVSGELTAXHARAIAAAADPVALAKQIIEGGLSVRETEALARKAPNLSAGKSKGGRPPRVKDTDTQALESDLSSVLGLDVSIDHRGSTGTLTITYATLEQLDDLCNRLTRGI

In all, about 81,000 sequences were measured (“one-hybrid fitness for binding NBS DNA”: median about -0.1, highest 2% from about 0.36 on). Only a selection was taken, and the highest values are over-represented in it overall.

In this assay the parent is B1. Kind of assay: one-hybrid fitness for binding NBS DNA (the Noc-binding site; scaled: cognate 1, non-cognate 0); higher = stronger binding. To be noted: with NBS DNA site. In short, it runs like this: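 On M9-minus-histidine containing 0.1 mM IPTG and 5 mM 3-AT, E. coli USO cells with a HIS3 reporter, site 19 bp from the promoter, grew 48 hours at 37°C to select Caulobacter ParB libraries randomised at four specificity codons. Plasmids from before and after were Illumina-sequenced, with three replicate libraries pooled and variants under 10 reads left out. Fitness is the log change in variant-to-wild-type read ratio, rescaled against cognate and non-cognate.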
As to HVLW, the “one-hybrid fitness for binding NBS DNA” value is at most 0.2.

With ITMG, the “one-hybrid fitness for binding NBS DNA” value was at most 0.2.

VHNR: the “one-hybrid fitness for binding NBS DNA” value was at most 0.2.

As for LWVP, the “one-hybrid fitness for binding NBS DNA” value is at most 0.2.

In the case of VKGG, the “one-hybrid fitness for binding NBS DNA” value is at most 0.2.

As to EIGT, the “one-hybrid fitness for binding NBS DNA” value was at most 0.2.

For the variant RTET, the “one-hybrid fitness for binding NBS DNA” value turned out to be 0.234.

Consider RTSH, for which the “one-hybrid fitness for binding NBS DNA” value was 0.207.

For the variant RTYT, the “one-hybrid fitness for binding NBS DNA” value is 0.494.

On to RTQT, for which the “one-hybrid fitness for binding NBS DNA” value came out at 0.537.

With RTRT, the “one-hybrid fitness for binding NBS DNA” value is 0.704.

For the variant RTPT, the “one-hybrid fitness for binding NBS DNA” value stood at 0.201.

Consider RTSP, for which the “one-hybrid fitness for binding NBS DNA” value is at most 0.2.

In the case of RTIT, the “one-hybrid fitness for binding NBS DNA” value was 0.352.

For the variant RTST, the “one-hybrid fitness for binding NBS DNA” value stood at 0.565.

For the variant RTWT, the “one-hybrid fitness for binding NBS DNA” value was 0.356.

In the case of RTQM, the “one-hybrid fitness for binding NBS DNA” value was at most 0.2.

As for RTQC, the “one-hybrid fitness for binding NBS DNA” value was at most 0.2.

Consider GGKA, for which the “one-hybrid fitness for binding NBS DNA” value is at most 0.2.

On to AFLS, for which the “one-hybrid fitness for binding NBS DNA” value is at most 0.2.

As for RKPM, the “one-hybrid fitness for binding NBS DNA” value was at most 0.2.

In the case of QSHF, the “one-hybrid fitness for binding NBS DNA” value was at most 0.2.

In the case of CTPF, the “one-hybrid fitness for binding NBS DNA” value was at most 0.2.

As for PLPM, the “one-hybrid fitness for binding NBS DNA” value was at most 0.2.

For KIKM, the “one-hybrid fitness for binding NBS DNA” value was at most 0.2.

As to HHNR, the “one-hybrid fitness for binding NBS DNA” value is at most 0.2.

Turning to NSTM, the “one-hybrid fitness for binding NBS DNA” value is at most 0.2.

As to RTGT, the “one-hybrid fitness for binding NBS DNA” value stood at 0.575.

As for RTGG, the “one-hybrid fitness for binding NBS DNA” value was at most 0.2.

As for RTGC, the “one-hybrid fitness for binding NBS DNA” value is at most 0.2.

Consider YFNT, for which the “one-hybrid fitness for binding NBS DNA” value is at most 0.2.

For the variant RRDK, the “one-hybrid fitness for binding NBS DNA” value is at most 0.2.

For RCSK, the “one-hybrid fitness for binding NBS DNA” value is at most 0.2.

For the variant RRRK, the “one-hybrid fitness for binding NBS DNA” value amounted to 0.41.

For the variant RRYK, the “one-hybrid fitness for binding NBS DNA” value amounted to 0.202.

With RSSK, the “one-hybrid fitness for binding NBS DNA” value is at most 0.2.

As to RRSK, the “one-hybrid fitness for binding NBS DNA” value was found to be 0.378.

For MRQS, the “one-hybrid fitness for binding NBS DNA” value was at most 0.2.

Consider MFRF, for which the “one-hybrid fitness for binding NBS DNA” value is at most 0.2.

Regarding LRHC, the “one-hybrid fitness for binding NBS DNA” value was at most 0.2.

In the case of KHAS, the “one-hybrid fitness for binding NBS DNA” value was at most 0.2.

For CVNW, the “one-hybrid fitness for binding NBS DNA” value was at most 0.2.

In the case of REMW, the “one-hybrid fitness for binding NBS DNA” value was at most 0.2.

For the variant IEPR, the “one-hybrid fitness for binding NBS DNA” value was found to be 0.427.

On to AEPR, for which the “one-hybrid fitness for binding NBS DNA” value stood at 0.408.

As for TEPR, the “one-hybrid fitness for binding NBS DNA” value was at most 0.2.

For IEYR, the “one-hybrid fitness for binding NBS DNA” value is at most 0.2.

With IEPS, the “one-hybrid fitness for binding NBS DNA” value was at most 0.2.

As for AEIR, the “one-hybrid fitness for binding NBS DNA” value is at most 0.2.

In the case of LSRY, the “one-hybrid fitness for binding NBS DNA” value is at most 0.2.

SFFN: the “one-hybrid fitness for binding NBS DNA” value was at most 0.2.

As for EDND, the “one-hybrid fitness for binding NBS DNA” value was at most 0.2.

With AQKT, the “one-hybrid fitness for binding NBS DNA” value was at most 0.2.

Regarding RCPR, the “one-hybrid fitness for binding NBS DNA” value was at most 0.2.

RRIR: the “one-hybrid fitness for binding NBS DNA” value was found to be 0.686.

Turning to RCIR, the “one-hybrid fitness for binding NBS DNA” value was determined as 0.294.

Consider RRID, for which the “one-hybrid fitness for binding NBS DNA” value is at most 0.2.

On to RRPR, for which the “one-hybrid fitness for binding NBS DNA” value turned out to be 0.605.

For the variant RRPP, the “one-hybrid fitness for binding NBS DNA” value was at most 0.2.

As to WWTF, the “one-hybrid fitness for binding NBS DNA” value is at most 0.2.

In the case of WLEG, the “one-hybrid fitness for binding NBS DNA” value was at most 0.2.

In the case of FKSG, the “one-hybrid fitness for binding NBS DNA” value is at most 0.2.

Take IVTP: the “one-hybrid fitness for binding NBS DNA” value is at most 0.2.

PVGL: the “one-hybrid fitness for binding NBS DNA” value is at most 0.2.

Take RHMD: the “one-hybrid fitness for binding NBS DNA” value is at most 0.2.

Turning to RCMS, the “one-hybrid fitness for binding NBS DNA” value turned out to be 0.412.

With RKMD, the “one-hybrid fitness for binding NBS DNA” value was at most 0.2.

For RPMS, the “one-hybrid fitness for binding NBS DNA” value was at most 0.2.

With RSMS, the “one-hybrid fitness for binding NBS DNA” value came to 0.351.

Turning to RTMH, the “one-hybrid fitness for binding NBS DNA” value is at most 0.2.

As for RHMH, the “one-hybrid fitness for binding NBS DNA” value was at most 0.2.

For the variant RKMS, the “one-hybrid fitness for binding NBS DNA” value is 0.586.

Take RTMD: the “one-hybrid fitness for binding NBS DNA” value was at most 0.2.

For the variant RTMS, the “one-hybrid fitness for binding NBS DNA” value worked out at 0.452.

On to RHMS, for which the “one-hybrid fitness for binding NBS DNA” value stood at 0.386.

Regarding RKMN, the “one-hybrid fitness for binding NBS DNA” value was at most 0.2.

In the case of WRRW, the “one-hybrid fitness for binding NBS DNA” value is at most 0.2.

Consider DIYS, for which the “one-hybrid fitness for binding NBS DNA” value is at most 0.2.

Take HNSK: the “one-hybrid fitness for binding NBS DNA” value was at most 0.2.

As to TLTK, the “one-hybrid fitness for binding NBS DNA” value is at most 0.2.

Regarding QCNQ, the “one-hybrid fitness for binding NBS DNA” value turned out to be 0.222.

Regarding QTNH, the “one-hybrid fitness for binding NBS DNA” value was found to be 0.495.

Take QTNF: the “one-hybrid fitness for binding NBS DNA” value worked out at 0.244.

Turning to QTDY, the “one-hybrid fitness for binding NBS DNA” value is at most 0.2.

As for QSNY, the “one-hybrid fitness for binding NBS DNA” value was at most 0.2.

Regarding QTNQ, the “one-hybrid fitness for binding NBS DNA” value came to 0.377.

QTNN: the “one-hybrid fitness for binding NBS DNA” value worked out at 0.327.

For the variant QTDS, the “one-hybrid fitness for binding NBS DNA” value was 0.331.

With QTDQ, the “one-hybrid fitness for binding NBS DNA” value is at most 0.2.

QTNY: the “one-hybrid fitness for binding NBS DNA” value was determined as 0.431.

Turning to QTNS, the “one-hybrid fitness for binding NBS DNA” value was 0.629.

In the case of QTDH, the “one-hybrid fitness for binding NBS DNA” value amounted to 0.335.
